miR-122 inh: activators of miR-122 sensor in Huh7 cells | Huh7 psiCHECK-miR122 Renilla luciferase sensor, 48 h | activation, % at 12.5 µM | 340,000 compounds, 0.14% hits;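 active means mean activation of 30% or more, with every replicate also reaching 30%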;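 further: 0% = median of neutral control wells and 100% = median of positive control wells; higher luciferase signal means stronger suppression of miR-122 activity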
* marks the source's active call; other numbers are inactive results. This is one part of a sample in which hits are shown more often than they occur.

SMILES	miR-122 inh
CCOc1ccccc1NC(=O)N1CCC2(CC1)OCCO2	-115.1
COc1ccc(C2SCC(=O)Nc3c2c(=O)[nH]n3C2CCCCCC2)cc1 (configuration not stated)	37.0*
CN=C1CN(O)C(c2ccccc2)c2cc(Cl)ccc2N1 (configuration not stated)	-111.4
CCCCn1nnnc1C(c1cccc(OC)c1OC)N1CCC2(CC1)C(=O)NCN2c1ccccc1 (configuration not stated)	-91.7
CCN(CC)S(=O)(=O)c1ccc(C)c(NCC(=O)Nc2ccc(C#N)c(Cl)c2)c1	-119.2
Cc1ccc(OP(=O)(Nc2cccc(C)c2)Oc2ccc(C)cc2)cc1	-187.1
COc1cc2c(c(OC)c1OC)-c1ccc(O)c(=O)cc1C(NC(C)=O)CC2 (configuration not stated)	-96.8
O=c1cc(C2CCNCC2)[nH][nH]1	-155.7
CN1CCN(c2ccc([N+](=O)[O-])c3no[n+]([O-])c23)CC1	35.1*
COc1ccc(NP(=O)(Oc2ccc(Cl)cc2)Oc2ccc(Cl)cc2)cc1OC	-136.5
